Measurements as given in the supplement of paper PMC6555819.

The sequences below were run on RARb:RXRa (NR concentration 270 nM, RXRa partner concentration 90 nM) (assay: PBM binding z-score (relative to random genomic background probes); higher = stronger binding; sequences stand for … in GC…GCGATTGACAGCGTAGAATGAAGG).
Procedure, shortened: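 Regression normalization was applied to scanned fluorescence from custom Agilent 4×180K protein-binding microarrays. Before scanning, arrays were incubated 1 h with ligand-free nuclear receptor dimers, and binding was detected with antibodies against each partner (one per run). Binding z-scores use the random background probes as reference.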

| Sequence | PBM binding z-score |
| --- | --- |
| GCTAGTTGGTCAGTAAATGGTCACACACCGGTCG | 1.2 |
| AGCTCTAGGTAAAAGTTCAGTGAATCCCGAGGAT | 2.4 |
| TAGCCTAGGTCATTCAGGGGCCAGTATGGAAAGC | 4.11 |
| TAGCCTAGGTCATAGGCCAGTATACCACGCGAAC | 3.66 |
| CAATCTAGGTCAAAGGTCAAAGTCGAGCCAACCA | 5.89 |
| AGACAAAGTTCAGGACGAGGTAACGTAAAGCACG | 4.18 |
| CCTGCTAGTTCATGGTCAGCTAATCTACAGTATG | 1.55 |
| TCTCGGAGGACACGAAAAGTCAGAGCTCGACATC | 1.72 |
| TGACTGAGGTTAAAGATCAGGGAACGTGGCGTCG | 2.05 |
| TATACAGGGTCTAAGGCCAGAGTACGAATGTCGA | 0.935 |
| ATCTGTAGGTTATCGGGTCATTCAGTTTGCGCAT | 2.71 |
| GCTGCTCGGTCAACTGATGGTCAGCTAAAGCTCG | 2.87 |
| CCTTACAGGTCACGAGGTTATAGCACGACGAGCG | 5.31 |
| GCTGCTAGGTCGACTGATGGTCAGCTAAAGCTCG | 1.37 |
| TAGCCTAAGTCATGGGCCAGTATACCACGCGAAC | 0.0943 |
| CAAACTAGGTCAAAGGTCAAAGCCGAGCCAACCA | 5.94 |
| TCTAGTTGGTCAAAGGCCACACACTCGAAATGCG | 1.95 |
| AGATTGAGGTTACCAAAGATCAGGGAAACGCTTG | 2.24 |
| CCTAGCAGGCCACGGTCACTCAAGCATTTCGCTT | 1.95 |
| AGAATGAGGTTACCAGAGATCAGGGAAACGCTTG | 2.15 |

| Sequence | PBM binding z-score |
| --- | --- |
| CCTACTGGGCCAATGTCATTGATCAGTCAAAGCA | 0.363 |
| CCTACTGGGCCAACAAGGTCATTGATGCCGATAA | 2.8 |
| CCTACTGGGCGATTCAGAGGTCATTGATCATATG | 2.53 |
| CGTCCAACGTCAGCAGGTCAGTGAAAGCGACGTG | 1.82 |
| GGTACGAGGGCAAAGTTGATAGCATCTGTCGACG | 2.33 |
| CCTAGTTGGTCAAGGTCTCACACGCTATAGGTAC | 1.48 |
| ATATGTAGGTTACATCCGGGTCTTTCAGGCTATG | 1.21 |
| AGTCAAAGTTCAGTAGGTAACGTAAGATTCAGCT | 4.13 |
| CAAACTAGGTCACGAAAGGTCAAATTCGAATGAC | 6 |
| CATACAGGGTAAGCTAGGCCAGAGTAGGGACGGC | 0.588 |
| CCTGCTAGTTCAATGGTCAGCTAAAGCAGCTCGC | 1.49 |
| CCTAGTTGGTCAGGTGGTCACACACCGGATATGA | 1.25 |
| TAGCCTAGGTCATTGGACCAGTATAGTACGCATC | 3.65 |
| CCTGCTAGGTCAATGGTCAGCTAAAGCAGCTCGC | 3.73 |
| GCTGCTAGGTCAACTGATGGTCAGCTAGAGCTCG | 4.28 |
| ATCGAAAGGTGGACGAGGTGAGTATACACCGTTT | 0.89 |
| CCCGCTAGGTCATGGTCAGCTAATCTACAGTATG | 3.83 |
| CCAGACAGGTGAAAGGTAACTCACTCTGGTACGC | 1.26 |
| CCTAGCAGACCAATCTGGGTCACTCAAGGCTTGA | 0.96 |
